Composite z-score and z-score data for 14 molecules are collected here from PubChem BioAssay.

The source made the active and inactive calls.

Assay [1] deals with PRMT1 (protein arginine N-methyltransferase 1). Briefly: PRMT1 binders on small-molecule microarrays, primary screen, biochemical, small-molecule microarray, 635 nm fluorescence (AID 1088).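 Further: binding of Prmt1 protein to compounds spotted on small-molecule microarray slides.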 Particulars: small-molecule microarray binding, higher = more signal.
Assay [2] in a line: yeast growth modulation, basal conditions, primary screen, YJM789 clinical isolate, OD600, 24 h (AID 1089).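 Further: growth of clinical yeast isolate S. cerevisiae YJM 789 seeded 1000 cells per well; test concentration not given here.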 Particulars: S. cerevisiae YJM789 growth, higher = more signal, called active from +8 up or from −8 down.
Assay [3] in a line: fission yeast growth modulation, primary screen, strain 972, OD600, 24 h, no modulator (AID 1090).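 Further: basal condition with compound alone and no growth modifier present; test concentration not given here.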 The settings on record: S. pombe 972 growth, higher = more signal, called active from +8 up or from −8 down.
A short description of assay [4]: S. cerevisiae growth modulation with rapamycin, primary screen, strain BY4716, OD600, 96 h (AID 1091). Further: test concentration not given here. The settings on record: higher = more signal, called active from +8 up or from −8 down.
In assay [5] the target is Torsin-1A-interacting protein 2 (Homo sapiens) (UniProt Q8NFQ8). Briefly: LULL1 binders on small-molecule microarray, primary screen, cell lysate, human LULL1 lysate, 635/667 nm fluorescence (AID 1092).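 Further: probe is lysate of COS7 cells overexpressing human LULL1; score merges per-feature 667 nm fluorescence with signal-to-noise.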 Particulars: hLULL1 lysate binding, 635 nm fluorescence, higher = more signal.
The nature of assay [6]: E. coli growth modulation, two-sided OD650, primary screen, E. coli filamentation project, strain DRC41, 24 h (AID 1093).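 Further: MC1000 strain lacking acrAB efflux and sulA so SOS filamentation is blocked; test concentration not given here.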 Particulars: OD650, 24 h, higher = more signal, called active from +8 up or from −8 down.
The nature of assay [7]: small-molecule microarray binders of probe aLefty2, primary screen, biochemical, biotinylated probe, 635/667 nm fluorescence (AID 1094).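 Further: score merges spot fluorescence near 667 nm with spot signal-to-noise ratio.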 Particulars: higher = more signal.
Assay [8] concerns Noggin (protein binding on small-molecule microarray). Briefly: Noggin binders on small-molecule microarray, primary screen, biochemical, 635/667 nm fluorescence (AID 1095).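 Further: score merges 667 nm feature fluorescence with signal to noise over triplicate slides.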 Particulars: 635 nm fluorescence, higher = more signal.
In assay [9] the target is Neurogenic locus notch homolog protein 3 (Homo sapiens) (UniProt Q9UM47). Briefly: NOTCH3 binders on small-molecule microarray, primary screen, biochemical, 635/667 nm fluorescence (AID 1096). The settings on record: NOTCH3 binding, 635 nm fluorescence, higher = more signal.
Assay [10] can be described thus: small-molecule microarray binders of probe aEGFR, primary screen, biochemical, biotinylated probe, 635/667 nm fluorescence (AID 1097).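 Further: probe is a biotinylated anti-EGFR antibody binding compounds printed on slides; score combines fluorescence near 667 nm and signal to noise of each spot.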 Particulars: higher = more signal.

Sequence of Torsin-1A-interacting protein 2 (Homo sapiens) (Q8NFQ8 whole entry, looked up): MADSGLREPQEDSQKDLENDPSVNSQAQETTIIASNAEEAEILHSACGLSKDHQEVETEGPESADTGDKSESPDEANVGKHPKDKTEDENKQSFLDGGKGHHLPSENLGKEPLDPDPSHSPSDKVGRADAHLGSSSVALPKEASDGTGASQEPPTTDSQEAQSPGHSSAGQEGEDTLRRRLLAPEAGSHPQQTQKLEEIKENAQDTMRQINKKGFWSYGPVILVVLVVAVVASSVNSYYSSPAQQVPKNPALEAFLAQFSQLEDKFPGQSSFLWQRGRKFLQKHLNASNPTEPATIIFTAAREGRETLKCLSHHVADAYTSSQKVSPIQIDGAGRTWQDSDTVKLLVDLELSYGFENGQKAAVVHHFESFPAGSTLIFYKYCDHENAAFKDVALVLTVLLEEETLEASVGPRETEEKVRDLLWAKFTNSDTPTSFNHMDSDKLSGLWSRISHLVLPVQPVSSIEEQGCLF
Sequence of Neurogenic locus notch homolog protein 3 (Homo sapiens) (Q9UM47 whole entry, looked up): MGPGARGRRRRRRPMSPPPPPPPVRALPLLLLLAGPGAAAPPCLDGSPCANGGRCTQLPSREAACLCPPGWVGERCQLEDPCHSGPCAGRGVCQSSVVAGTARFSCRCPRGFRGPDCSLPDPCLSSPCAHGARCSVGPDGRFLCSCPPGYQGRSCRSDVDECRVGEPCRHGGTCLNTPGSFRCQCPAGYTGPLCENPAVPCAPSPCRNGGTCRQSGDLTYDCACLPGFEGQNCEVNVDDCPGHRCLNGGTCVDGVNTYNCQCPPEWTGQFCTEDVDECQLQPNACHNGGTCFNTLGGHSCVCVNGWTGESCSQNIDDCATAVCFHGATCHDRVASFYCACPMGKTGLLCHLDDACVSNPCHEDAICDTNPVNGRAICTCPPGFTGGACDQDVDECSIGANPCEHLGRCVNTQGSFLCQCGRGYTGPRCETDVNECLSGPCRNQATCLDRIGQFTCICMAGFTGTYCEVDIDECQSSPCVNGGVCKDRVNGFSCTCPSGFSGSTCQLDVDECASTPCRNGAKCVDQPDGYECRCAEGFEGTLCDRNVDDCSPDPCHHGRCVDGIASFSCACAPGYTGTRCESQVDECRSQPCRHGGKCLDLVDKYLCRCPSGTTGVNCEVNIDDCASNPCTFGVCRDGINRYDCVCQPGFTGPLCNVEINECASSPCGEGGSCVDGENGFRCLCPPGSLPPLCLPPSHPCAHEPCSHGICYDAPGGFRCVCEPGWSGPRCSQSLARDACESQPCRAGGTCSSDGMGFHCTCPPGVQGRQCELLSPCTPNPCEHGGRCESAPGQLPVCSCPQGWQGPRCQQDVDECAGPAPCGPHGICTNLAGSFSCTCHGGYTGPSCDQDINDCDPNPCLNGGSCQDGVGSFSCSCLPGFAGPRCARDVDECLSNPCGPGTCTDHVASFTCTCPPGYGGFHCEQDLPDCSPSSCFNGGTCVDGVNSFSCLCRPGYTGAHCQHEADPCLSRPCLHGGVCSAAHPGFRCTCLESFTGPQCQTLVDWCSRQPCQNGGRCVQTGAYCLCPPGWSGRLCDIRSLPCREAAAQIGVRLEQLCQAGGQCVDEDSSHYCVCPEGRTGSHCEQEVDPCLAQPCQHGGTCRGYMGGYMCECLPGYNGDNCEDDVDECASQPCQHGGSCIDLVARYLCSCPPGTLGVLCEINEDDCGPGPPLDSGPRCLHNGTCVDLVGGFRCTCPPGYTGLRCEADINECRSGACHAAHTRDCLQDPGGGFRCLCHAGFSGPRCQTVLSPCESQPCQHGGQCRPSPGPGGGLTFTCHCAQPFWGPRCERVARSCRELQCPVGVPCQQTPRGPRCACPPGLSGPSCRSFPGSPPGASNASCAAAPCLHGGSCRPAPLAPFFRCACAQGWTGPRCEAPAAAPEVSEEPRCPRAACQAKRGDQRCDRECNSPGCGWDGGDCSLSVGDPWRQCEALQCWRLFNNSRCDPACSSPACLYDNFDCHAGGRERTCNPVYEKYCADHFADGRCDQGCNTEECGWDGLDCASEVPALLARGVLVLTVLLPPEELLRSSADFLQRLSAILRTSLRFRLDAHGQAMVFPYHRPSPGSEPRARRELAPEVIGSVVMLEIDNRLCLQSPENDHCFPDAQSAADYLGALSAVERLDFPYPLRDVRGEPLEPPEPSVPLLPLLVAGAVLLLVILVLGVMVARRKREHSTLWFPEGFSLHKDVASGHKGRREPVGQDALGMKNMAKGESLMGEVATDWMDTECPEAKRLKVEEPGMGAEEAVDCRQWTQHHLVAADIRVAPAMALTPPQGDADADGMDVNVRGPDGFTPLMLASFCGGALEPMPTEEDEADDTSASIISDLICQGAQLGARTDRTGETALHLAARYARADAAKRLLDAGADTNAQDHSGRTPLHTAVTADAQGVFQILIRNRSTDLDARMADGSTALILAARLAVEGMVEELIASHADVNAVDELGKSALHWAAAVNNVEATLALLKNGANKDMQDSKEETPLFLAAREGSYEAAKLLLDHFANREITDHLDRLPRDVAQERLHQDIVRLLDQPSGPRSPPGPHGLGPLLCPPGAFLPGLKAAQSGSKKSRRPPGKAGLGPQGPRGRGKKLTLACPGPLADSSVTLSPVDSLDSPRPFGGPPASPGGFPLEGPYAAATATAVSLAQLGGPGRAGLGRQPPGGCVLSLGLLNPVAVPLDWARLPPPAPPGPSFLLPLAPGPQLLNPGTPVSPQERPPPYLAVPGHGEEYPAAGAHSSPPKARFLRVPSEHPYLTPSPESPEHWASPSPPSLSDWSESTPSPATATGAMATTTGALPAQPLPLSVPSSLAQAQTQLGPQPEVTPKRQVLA

`COc1cc(CO)cc(I)c1O[C@H]1C=C(C(=O)NCCO)C[C@@H](NC[C@@H]2CCCO2)[C@@H]1O`: the composite z-score in [1] was 1.35; in assay [5] it was 1.91; in assay [7], -0.17; in assay [8] it was 1.26; in assay [9], 0.554; in [10], -0.0033. In addition, the z-score is -0.396 (inactive) in [2], -0.424 (inactive) in [3], -0.0698 (inactive) in assay [4] and 1.6 (inactive) in assay [6].
For `CN(C)CCCCCCNC(=O)[C@@H]1C[C@@H]2C(=O)N3CCC[C@H]3C(=O)N2[C@@H]1c1ccc(O)cc1`, the composite z-score in assay [1] is 1.53; in assay [5], 2.51; in assay [7] it was 0.312; in [8] it was 1.5; in [9], 1.05; in assay [10] it was 0.28. Moreover, the z-score was -3.92 (inactive) in assay [2], -0.974 (inactive) in assay [3], -0.982 (inactive) in [4] and 0.434 (inactive) in [6].
With `O=C1O[C@H](c2ccccc2)[C@H](c2ccccc2)N2[C@H]1[C@@H](C(=O)N1CCN(c3ncccn3)CC1)[C@]1(C(=O)Nc3ccc(C#CC4=CCCCC4)cc31)[C@H]2c1ccccc1OCCO`, the composite z-score is 1.53 in assay [1]; 2.65 in assay [5]; 0.276 in assay [7]; 0.922 in assay [8]; 1.07 in [9]; -0.0493 in assay [10]. Moreover, the z-score is 1.08 (inactive) in assay [2], 0.759 (inactive) in assay [3], 3.51 (inactive) in assay [4] and 0.071 (inactive) in assay [6].
On to `O=C(CS)NCCCCCNC(=O)[C@@H]1C[C@@H]2C(=O)NCC(=O)N2[C@@H]1c1cccc(OCCO)c1`, for which the composite z-score in assay [1] is 0.701; in assay [5] it was 2.92; in [7], -0.0823; in [8] it was 0.271; in assay [9], 0.328; in assay [10], -0.0466. Besides, the z-score is -5.72 (inactive) in assay [2], -0.31 (inactive) in assay [3], -0.485 (inactive) in [4] and 2.71 (inactive) in assay [6].
Regarding `COc1ccc([Si](C)(C)[C@@H]2[C@@H](CCn3cc(CCO)nn3)O[C@]3(C(=O)N(Cc4cccc(N5C(=O)c6cccc7cccc5c67)c4)c4ccccc43)[C@H]2C)cc1`, the composite z-score was 1.55 in assay [1]; 1.76 in assay [5]; -0.0956 in [7]; 1.14 in assay [8]; 0.903 in assay [9]; -0.125 in [10]. Also, the z-score in assay [2] is 1.29 (inactive); in [3], 1.56 (inactive); in assay [4], 20.9 (active); in assay [6] it was 1.17 (inactive).
Turning to `COCCOC(=O)N1C(=O)[C@@]2(c3ccccc31)[C@H](C(=O)N1CCc3cc(OC)c(OC)cc3C1)[C@H]1C(=O)O[C@H](c3ccccc3)[C@H](c3ccccc3)N1[C@@H]2c1ccc(O)cc1`, the composite z-score in assay [1] amounted to 1.51; in assay [5], 2.85; in [7] it was 0.206; in [8], 1.39; in [9], 0.806; in [10] it was 0.0383. Also, the z-score in [2] was -0.654 (inactive); in assay [3] it was 0.194 (inactive); in assay [4], 1.8 (inactive); in assay [6] it was 2.31 (inactive).
Turning to `C[N+](C)(C)CCCC[C@@H]1NC(=O)[C@H]2C[C@@H](C(=O)NCCCCCCNC(=O)CS)[C@@H](c3ccc(O)cc3)N2C1=O`, the composite z-score in [1] is -0.27; in assay [5] it was 0.908; in [7], -0.17; in [8] it was 0.395; in assay [9], -1.06; in assay [10] it was -0.126. The z-score in assay [2] is -0.304 (inactive); in [3], 0.481 (inactive); in assay [4] it was -0.344 (inactive); in [6] it was 0.138 (inactive).
In the case of `COc1cc2c(cc1O)C=[N+](Cc1cc3c(cc1Br)OCO3)CC2`, the composite z-score is 0.168 in assay [1]; 0.379 in assay [5]; -0.0285 in assay [7]; -0.833 in assay [8]; -0.223 in assay [9]; -0.188 in assay [10]. The z-score was 0.213 (inactive) in assay [2], -9.96 (active) in assay [3], -0.208 (inactive) in assay [4] and -1.52 (inactive) in assay [6].
On to `C=CCC(OC(C)=O)[C@@H]1[C@@H](N(Cc2ccc(-c3cccc(C(F)(F)F)c3)o2)C(=O)c2cccc3ccccc23)c2cc(OCCCO)ccc2N1C(=O)Cc1ccc2ccccc2c1` (stereo not given in full), for which the composite z-score was 0.263 in [1]; 0.878 in [5]; -0.106 in assay [7]; 0.01 in assay [8]; 0.0384 in assay [9]; -0.146 in assay [10]. Moreover, the z-score was 0.1 (inactive) in [2], -0.463 (inactive) in assay [3], 0.133 (inactive) in [4] and -0.57 (inactive) in assay [6].
Take `O=C1O[C@@H](c2ccccc2)[C@@H](c2ccccc2)N2[C@@H](c3ccc(OCCO)cc3)[C@]3(C(=O)Nc4ccc(C#CCCO)cc43)[C@@H](C(=O)NC[C@H](O)c3ccccc3)[C@H]12`: the composite z-score in [1] came to 1.54; in assay [5] it was 2.71; in [7], 0.409; in assay [8], 1.25; in [9] it was 0.667; in [10], 0.258. In addition, the z-score is 2.55 (inactive) in assay [2], 1.19 (inactive) in assay [3], 4.63 (inactive) in assay [4] and 0.695 (inactive) in assay [6].
For `CCOC(=O)C1=CCC(c2ccc(F)cc2)N(S(=O)(=O)c2ccc(C)cc2)C1` (stereo not given), the composite z-score was 0.249 in assay [1]; 0.799 in [5]; -0.0396 in assay [7]; -0.0456 in [8]; 0.284 in [9]; -0.0839 in assay [10]. Besides, the z-score in [2] was 0.265 (inactive); in [3] it was 0.639 (inactive); in assay [4] it was 1.68 (inactive); in [6], -0.704 (inactive).
Regarding `CCCCN1CC=CC23O[C@@H]4C=CCCOC(=O)C4[C@H]2C(=O)N(CCCCCO)[C@@H]3C1=O` (stereo not given in full), the composite z-score in [1] is -0.726; in assay [5] it was 0.905; in assay [7], -0.168; in [8], -0.548; in assay [9], -0.73; in [10], -0.0987. Also, the z-score in assay [2] was -0.494 (inactive); in [3] it was 0.0411 (inactive); in assay [4], 0.025 (inactive); in [6], -0.0111 (inactive).
As to `O=C1O[C@@H](c2ccccc2)[C@@H](c2ccccc2)N2[C@@H](c3ccc(OCCO)cc3)[C@]3(C(=O)Nc4ccc(C#CC5=CCCCC5)cc43)[C@@H](C(=O)N3CCCCCCC3)[C@H]12`, the composite z-score in assay [1] was 1.53; in assay [5] it was 3.98; in assay [7] it was 1.6; in [8], 1.78; in assay [9], 1.03; in assay [10], 1.26. The z-score was 1.1 (inactive) in assay [2], -1.09 (inactive) in assay [3], 2.13 (inactive) in assay [4] and 0.29 (inactive) in assay [6].
Take `C=CC[C@]1(C(=O)N2CCOCC2)N=C(c2ccc(OCCCO)cc2)O[C@H]1c1ccccc1N=[N+]=[N-]`: the composite z-score is 1.54 in [1]; 3.45 in assay [5]; 0.405 in assay [7]; 0.752 in [8]; 1.11 in assay [9]; -0.0406 in assay [10]. The z-score in assay [2] was -0.0233 (inactive); in assay [3] it was -1.22 (inactive); in [4], 0.206 (inactive); in [6], 0.734 (inactive).
